From ChEMBL document CHEMBL3988442, “University of Dundee, Small-Polar-MMV Screening Library” (2021)
For some of these results: Entries with a potency or affinity are not part of this list.

Columns and labels:
Design in all cases: scale not given: direction of the effect not stated beside the values
[1] = target: Protein translocase subunit SecA (Escherichia coli (strain K12)) (UniProt P10408); test: Assay to Identify E. coli SecA ATPase Inhibitors; assay type: functional; conditions: 30 µM
[2] = target: T1, Ubiquitin-activating enzyme e1, putative (Leishmania donovani (strain BPK282A1)) (UniProt E9BSI1); test: Leishmania donovani Ubiquitin Activating Enzyme (LdE1); assay type: functional; conditions: 30 µM
T1 sequence (whole entry): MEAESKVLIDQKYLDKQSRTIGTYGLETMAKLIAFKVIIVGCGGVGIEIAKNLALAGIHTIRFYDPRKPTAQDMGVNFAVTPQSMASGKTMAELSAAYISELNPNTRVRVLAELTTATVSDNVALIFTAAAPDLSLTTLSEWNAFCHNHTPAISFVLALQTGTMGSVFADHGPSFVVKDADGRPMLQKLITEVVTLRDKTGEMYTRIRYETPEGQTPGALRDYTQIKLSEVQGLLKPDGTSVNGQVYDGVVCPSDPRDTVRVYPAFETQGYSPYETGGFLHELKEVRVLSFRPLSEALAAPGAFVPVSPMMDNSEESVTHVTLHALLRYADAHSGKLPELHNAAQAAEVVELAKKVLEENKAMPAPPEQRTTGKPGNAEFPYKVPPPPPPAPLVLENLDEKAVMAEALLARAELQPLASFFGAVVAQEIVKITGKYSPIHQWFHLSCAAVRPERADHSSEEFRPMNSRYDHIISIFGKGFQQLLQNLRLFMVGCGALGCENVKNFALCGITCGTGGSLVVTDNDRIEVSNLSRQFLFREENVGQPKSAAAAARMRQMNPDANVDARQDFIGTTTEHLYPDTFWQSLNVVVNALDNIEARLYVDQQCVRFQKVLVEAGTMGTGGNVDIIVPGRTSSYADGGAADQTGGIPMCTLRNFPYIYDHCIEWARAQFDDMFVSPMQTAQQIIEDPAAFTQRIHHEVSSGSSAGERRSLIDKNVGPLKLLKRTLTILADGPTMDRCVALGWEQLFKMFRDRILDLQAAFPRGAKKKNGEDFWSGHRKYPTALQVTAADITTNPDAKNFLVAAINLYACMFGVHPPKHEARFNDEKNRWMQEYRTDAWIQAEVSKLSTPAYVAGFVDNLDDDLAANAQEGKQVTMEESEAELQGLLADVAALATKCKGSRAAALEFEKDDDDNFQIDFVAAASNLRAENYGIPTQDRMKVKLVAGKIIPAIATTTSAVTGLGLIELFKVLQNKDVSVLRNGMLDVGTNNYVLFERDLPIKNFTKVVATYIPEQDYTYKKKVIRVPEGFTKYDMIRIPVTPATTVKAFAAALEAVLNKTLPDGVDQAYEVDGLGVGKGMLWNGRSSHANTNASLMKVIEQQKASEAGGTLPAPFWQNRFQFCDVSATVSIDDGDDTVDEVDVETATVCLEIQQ

[3] = target: AMP-activated protein kinase, AMPK (Homo sapiens) (UniProt P54646+O43741+P54619+Q9UGJ0+Q9Y478+Q13131+Q9UGI9); test: AMP-dependent Kinase enzyme assay. An in vitro enzyme assay that detects ADP turnover that is directly proportional to AMPK activity. This uses naive AMPK that is activated during the assay with MK-8722; assay type: functional; conditions: 30 µM
[4] = target: Sialic acid-binding Ig-like lectin 9 (Homo sapiens) (UniProt Q9Y336); test: Hs-Siglec9 ALPHAscreen SOP 20170721; conditions: 10 µM
Sequence of Sialic acid-binding Ig-like lectin 9 (Homo sapiens) (Q9Y336 whole entry): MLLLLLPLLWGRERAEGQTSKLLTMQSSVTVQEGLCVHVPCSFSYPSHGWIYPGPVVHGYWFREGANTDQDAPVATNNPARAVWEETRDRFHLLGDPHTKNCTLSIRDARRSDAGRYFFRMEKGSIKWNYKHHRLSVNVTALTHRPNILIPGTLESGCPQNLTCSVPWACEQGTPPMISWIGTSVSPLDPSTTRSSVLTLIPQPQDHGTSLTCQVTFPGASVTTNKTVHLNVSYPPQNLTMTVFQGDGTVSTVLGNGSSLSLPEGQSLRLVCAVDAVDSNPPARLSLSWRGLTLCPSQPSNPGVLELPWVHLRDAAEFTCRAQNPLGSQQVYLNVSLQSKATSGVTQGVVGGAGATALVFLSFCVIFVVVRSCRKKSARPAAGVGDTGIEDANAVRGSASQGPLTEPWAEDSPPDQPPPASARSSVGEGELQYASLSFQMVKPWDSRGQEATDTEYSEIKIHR

[5] = tested on: Trypanosoma cruzi; test: Trypanosoma cruzi phosphomannomutase and mannose-1-phosphate guanylyltransferase assay; assay type: functional; conditions: 10 µM
[6] = target: T2, Arginase-2, mitochondrial (Homo sapiens) (UniProt P78540); test: in vitro enzyme assay to detect the production of urea directly proportional to the activity of Arginase II; assay type: functional; conditions: 33.3 µM; further: in the data most compounds retested in dose-response had high values
T2 sequence (whole entry): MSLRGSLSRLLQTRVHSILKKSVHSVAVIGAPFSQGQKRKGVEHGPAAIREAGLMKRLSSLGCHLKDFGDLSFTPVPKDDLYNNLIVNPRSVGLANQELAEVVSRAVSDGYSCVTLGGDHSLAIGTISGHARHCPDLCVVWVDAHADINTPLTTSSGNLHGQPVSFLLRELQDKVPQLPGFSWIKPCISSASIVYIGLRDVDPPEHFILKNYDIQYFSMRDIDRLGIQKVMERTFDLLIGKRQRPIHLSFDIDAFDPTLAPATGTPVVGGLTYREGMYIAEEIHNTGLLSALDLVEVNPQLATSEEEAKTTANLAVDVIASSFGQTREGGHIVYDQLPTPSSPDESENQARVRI

[7] = target: T3, Proteasome subunit beta (Trypanosoma cruzi) (UniProt O96673); test: Trypanosoma cruzi proteasome chymotrypsin-like activity (TcProtChymo) assay.; further: in the data most compounds retested in dose-response had high values; assay type: functional; conditions: 9.37 µM
T3 sequence (whole entry): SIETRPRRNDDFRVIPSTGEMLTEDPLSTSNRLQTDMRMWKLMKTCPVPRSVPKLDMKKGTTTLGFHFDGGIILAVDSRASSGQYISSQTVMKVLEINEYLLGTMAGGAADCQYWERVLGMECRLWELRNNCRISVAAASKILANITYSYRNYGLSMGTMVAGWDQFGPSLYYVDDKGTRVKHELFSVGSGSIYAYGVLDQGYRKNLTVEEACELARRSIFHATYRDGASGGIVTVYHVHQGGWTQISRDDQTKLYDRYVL

[8] = organism: Homo sapiens; test: To identify inhibition of the IFN signalling (Jak-Stat) pathway via expression of an eGFP reporter gene under the control of an IFN-stimulated response element (ISRE) containing MxA promoter.; assay type: functional; conditions: 30 µM
[9] = target: T4, Tyrosyl-tRNA synthetase, putative (Trypanosoma cruzi (strain CL Brener)) (UniProt Q4DSP6); test: Trypanosoma cruzi tyrosyl tRNA synthetase (TcYRS) _High Tyrosine SOP; assay type: functional; conditions: 30 µM; further: in the data most compounds retested in dose-response had high values
T4 sequence (whole entry): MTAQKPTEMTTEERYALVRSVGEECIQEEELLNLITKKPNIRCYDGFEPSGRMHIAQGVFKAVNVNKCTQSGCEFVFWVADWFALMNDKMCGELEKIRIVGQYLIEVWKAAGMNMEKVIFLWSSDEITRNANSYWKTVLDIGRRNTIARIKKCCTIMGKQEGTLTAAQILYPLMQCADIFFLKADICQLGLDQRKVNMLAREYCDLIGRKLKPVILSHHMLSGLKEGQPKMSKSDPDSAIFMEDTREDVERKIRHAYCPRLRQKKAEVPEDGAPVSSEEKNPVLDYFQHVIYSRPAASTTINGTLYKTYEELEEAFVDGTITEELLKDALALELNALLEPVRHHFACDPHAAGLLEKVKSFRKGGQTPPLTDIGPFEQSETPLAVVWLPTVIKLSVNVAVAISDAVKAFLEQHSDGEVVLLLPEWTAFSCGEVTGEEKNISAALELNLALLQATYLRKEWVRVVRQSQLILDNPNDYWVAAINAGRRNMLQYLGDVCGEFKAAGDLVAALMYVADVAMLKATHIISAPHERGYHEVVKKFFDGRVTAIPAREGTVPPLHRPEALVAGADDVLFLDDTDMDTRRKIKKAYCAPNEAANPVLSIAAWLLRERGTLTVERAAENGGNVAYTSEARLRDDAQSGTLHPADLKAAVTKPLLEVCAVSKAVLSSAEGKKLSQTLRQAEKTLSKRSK

[10] = target: T4, Tyrosyl-tRNA synthetase, putative (Trypanosoma cruzi (strain CL Brener)); test: Trypanosoma cruzi tyrosyl tRNA synthetase (TcYRS) SOP; assay type: functional; conditions: 30 µM
[11] = target: Chromo domain-containing protein 1 (Saccharomyces cerevisiae (strain ATCC 204508 / S288c) (Baker's yeast)) (UniProt P32657); test: ScCHD-1 Enzyme Inhibition Assay; assay type: functional; conditions: 30 µM; further: in the data most compounds retested in dose-response had high values
Sequence of Chromo domain-containing protein 1 (Saccharomyces cerevisiae (strain ATCC 204508 / S288c) (Baker's yeast)) (P32657 whole entry, the tested form may be a part): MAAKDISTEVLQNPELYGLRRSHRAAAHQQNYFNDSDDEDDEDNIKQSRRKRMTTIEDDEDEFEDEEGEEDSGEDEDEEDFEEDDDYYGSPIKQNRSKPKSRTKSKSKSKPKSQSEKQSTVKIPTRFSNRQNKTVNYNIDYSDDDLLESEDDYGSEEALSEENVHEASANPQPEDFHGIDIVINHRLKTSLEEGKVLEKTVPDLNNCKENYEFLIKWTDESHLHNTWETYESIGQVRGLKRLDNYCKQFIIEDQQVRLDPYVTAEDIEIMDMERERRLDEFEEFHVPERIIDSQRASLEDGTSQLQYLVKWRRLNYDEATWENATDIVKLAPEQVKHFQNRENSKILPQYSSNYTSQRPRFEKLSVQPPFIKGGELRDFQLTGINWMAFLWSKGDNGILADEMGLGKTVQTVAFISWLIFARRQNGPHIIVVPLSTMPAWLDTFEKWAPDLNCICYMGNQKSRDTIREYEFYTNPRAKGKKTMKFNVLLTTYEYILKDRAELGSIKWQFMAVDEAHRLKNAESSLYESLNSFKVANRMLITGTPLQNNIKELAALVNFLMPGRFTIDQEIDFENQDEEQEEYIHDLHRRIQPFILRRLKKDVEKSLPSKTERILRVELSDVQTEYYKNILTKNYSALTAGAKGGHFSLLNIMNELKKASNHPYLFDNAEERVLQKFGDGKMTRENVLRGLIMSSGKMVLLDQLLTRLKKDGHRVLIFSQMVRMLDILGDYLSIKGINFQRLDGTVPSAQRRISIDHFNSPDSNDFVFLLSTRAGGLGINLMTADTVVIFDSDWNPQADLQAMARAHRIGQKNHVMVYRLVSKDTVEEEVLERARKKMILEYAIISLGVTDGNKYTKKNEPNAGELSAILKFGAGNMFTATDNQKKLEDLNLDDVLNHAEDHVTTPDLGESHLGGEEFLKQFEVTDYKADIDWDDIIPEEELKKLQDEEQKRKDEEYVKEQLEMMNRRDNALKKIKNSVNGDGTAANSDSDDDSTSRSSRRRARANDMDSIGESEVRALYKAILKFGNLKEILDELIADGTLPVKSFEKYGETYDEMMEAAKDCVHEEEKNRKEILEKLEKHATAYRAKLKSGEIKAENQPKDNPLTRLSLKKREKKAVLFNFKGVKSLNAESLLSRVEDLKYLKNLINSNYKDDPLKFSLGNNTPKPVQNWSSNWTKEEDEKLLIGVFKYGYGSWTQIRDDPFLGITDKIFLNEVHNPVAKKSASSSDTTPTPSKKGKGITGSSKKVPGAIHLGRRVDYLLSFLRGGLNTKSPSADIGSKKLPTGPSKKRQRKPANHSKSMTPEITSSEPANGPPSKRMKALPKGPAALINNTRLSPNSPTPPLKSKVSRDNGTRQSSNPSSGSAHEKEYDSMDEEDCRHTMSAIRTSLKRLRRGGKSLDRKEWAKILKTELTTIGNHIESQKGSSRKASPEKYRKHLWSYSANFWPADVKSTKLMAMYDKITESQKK

Sequence of Protein translocase subunit SecA (Escherichia coli (strain K12)) (P10408 whole entry): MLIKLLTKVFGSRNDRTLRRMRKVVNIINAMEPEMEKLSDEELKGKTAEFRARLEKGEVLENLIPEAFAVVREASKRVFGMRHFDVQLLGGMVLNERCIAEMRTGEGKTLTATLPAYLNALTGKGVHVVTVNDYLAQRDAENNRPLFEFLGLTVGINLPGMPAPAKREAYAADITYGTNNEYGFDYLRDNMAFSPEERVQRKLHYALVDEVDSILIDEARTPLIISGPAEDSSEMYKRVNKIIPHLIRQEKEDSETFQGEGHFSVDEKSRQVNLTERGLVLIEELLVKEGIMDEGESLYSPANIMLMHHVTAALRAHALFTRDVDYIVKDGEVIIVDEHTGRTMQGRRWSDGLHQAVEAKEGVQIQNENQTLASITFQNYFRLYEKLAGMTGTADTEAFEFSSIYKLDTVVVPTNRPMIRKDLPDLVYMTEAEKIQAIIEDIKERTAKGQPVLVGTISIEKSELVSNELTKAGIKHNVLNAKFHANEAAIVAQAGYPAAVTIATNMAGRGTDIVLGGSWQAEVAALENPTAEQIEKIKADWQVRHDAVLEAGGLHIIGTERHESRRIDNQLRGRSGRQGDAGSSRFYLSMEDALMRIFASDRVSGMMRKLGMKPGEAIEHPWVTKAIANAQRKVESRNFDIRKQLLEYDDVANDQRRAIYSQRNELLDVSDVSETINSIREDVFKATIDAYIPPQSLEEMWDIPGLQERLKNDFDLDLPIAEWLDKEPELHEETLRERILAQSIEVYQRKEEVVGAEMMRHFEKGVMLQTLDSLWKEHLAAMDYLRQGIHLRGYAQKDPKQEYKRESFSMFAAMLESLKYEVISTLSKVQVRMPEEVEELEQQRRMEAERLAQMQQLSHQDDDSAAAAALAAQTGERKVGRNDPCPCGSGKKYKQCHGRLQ

Row | SMILES | Percent Effect [1] [%] | Percent Effect [2] [%] | Percent Effect [3] [%] | Percent Effect [4] [%] | Percent Effect [5] [%] | Percent Effect [6] [%] | Percent Effect [7] [%] | Percent Effect [8] [%] | Percent Effect [9] [%] | Percent Effect [10] [%] | Percent Effect [11] [%]
1 | Cc1cnn(CCC(=O)N2CCOC(c3nc(C(C)(C)C)n[nH]3)C2)c1 (stereo not given) | -3.54 | -6.94 | 7.25 | 3.02 | -3.6 | -0.883 | 5.26 | 20.6 | -1.05 | -10.3 | -1.3
2 | Cc1ccoc1-c1nnc(CNCCn2cccn2)o1 | -0.597 | 22.8 | -3.87 | -12.1 | 3.12 | 1.52 | 7.29 | 23.9 | 7.39 | 24.1 | -15.5
3 | Cc1cc(CN2CCN(CC(O)c3ccccc3)CC2)no1 (stereo not given) | -5.4 | 10.1 | -4.74 | 1.14 | 7.65 | 2.28 | -0.0819 | -14.5 | 6.4 | 13.9 | -1.57
4 | O=C(NC[C@]12COC[C@H]1CN(Cc1nccs1)C2)N1CCCC1 | -2.52 | 9.33 | 4.41 | 2.77 | -4.52 | -7.92 | 13.5 | -4.41 | 2.12 | 5.13 | -5.18
5 | O=C(Cc1cccc(Cl)c1)N[C@@H]1CCNC[C@H]1O | -6.4 | 18.9 | -5.86 | 31.3 | 4.2 | 19.1 | 9.7 | 0.775 | 5.38 | 16.1 | -13.7
6 | CCNc1cc2c(nn1)CCN(C(=O)c1ccc(NC3CC3)nc1)C2 | -3.24 | 0 | -3.65 | 11.3 | 3.38 | 1.15 | 2.67 | 6.81 | 5.39 | 9.76 | 1.67
7 | CCN(CC)C(C(=O)NCc1ccc(N2CCCC2)nc1)C(C)C (stereo not given) | -6 | 5.41 | -3.6 | 6.67 | -5.94 | -4.41 | 11.9 | 10.1 | 2.46 | 1.24 | -4.84
8 | Cc1cc(NC(=O)NCCc2cccs2)n(C)n1 | 0.534 | 4.17 | -1.97 | -7.64 | -8.65 | 4.42 | 23.3 | -9.88 | 0 | 5.13 | -0.833
9 | O=C(NC1CCCN(c2ncccn2)C1)c1ccoc1 (stereo not given) | -3.61 | 23.7 | -4.63 | -9.78 | -0.487 | 2.37 | 8.34 | 8.15 | 3.19 | 15.6 | -9.61
10 | O=C(NCc1cc[nH]n1)NC1CCCN(c2ncccn2)C1 (stereo not given) | -1.16 | 10.5 | 6.14 | -0.458 | -4.58 | -4.73 | 16 | -3.24 | 4.25 | 13 | -5.61
11 | CCOCC1CN(C(=O)CS(C)(=O)=O)Cc2cnn(C)c21 (stereo not given) | -1.67 | 2.67 | -16.6 | 8.66 | -3.28 | -11.3 | 4.27 | 1.39 | 2.08 | 2.5 | -6.62
12 | CC(C)C1CN(C(=O)c2ccc(C(N)=O)cc2)CCS1 (stereo not given) | -4.2 | 5.2 | 1.75 | 3.92 | -6.2 | -4.14 | 6.49 | 6.03 | 2.15 | 6.17 | 0.585
13 | NC(=O)CN1CC2(CCC1=O)CCN(Cc1cc(F)ccc1Cl)CC2 | -3.36 | 16 | -3.98 | 13.3 | 7.5 | 5.73 | 18 | 8.19 | 3.83 | 18.5 | -5.6
14 | Cc1nc(N2CCN(C(=O)c3ccc(O)cc3)CC2)c2cnn(C)c2n1 | -0.631 | 0 | -5.77 | 5.23 | -2.74 | 1.6 | -2.88 | 15.3 | -2.46 | -6.17 | 0.501
15 | Cc1cc(Nc2nc(C)cs2)nc(C2CCCCN2CCO)n1 (stereo not given) | -0.14 | 1.35 | -0.107 | -8.52 | 7.12 | -5.34 | 13.9 | -9.01 | 4.3 | 11.7 | -23.2
16 | CN(Cc1ccccc1)C1(C(=O)O)Cc2ccccc2C1 | -3.87 | 2.67 | -2.42 | 1.78 | -3.6 | 3.12 | 12.9 | 5.79 | 2.73 | 8.64 | -5.27
17 | Cc1cccc(N2CCN(CCNC(=O)c3ccnn3C)CC2)c1 | 0.195 | 5.41 | -1.81 | -4.27 | -4.88 | 3.75 | 14.6 | 6.3 | 9.9 | 11 | 5.87
18 | CCc1ncncc1C(=O)N1CCN(Cc2c(C)noc2C)CC1 | -5.8 | 13.2 | -4.4 | 4.23 | 2.89 | 0.36 | 3.98 | -0.539 | 7.39 | 16.1 | -0.381
19 | COCc1cn([C@@H]2c3ccccc3C3(CCNCC3)[C@H]2O)nn1 | -4.27 | 9.72 | 2.64 | 16.1 | 6.71 | 24.7 | 3.16 | 3.98 | 4.21 | 10.3 | -5.28
20 | O=S(=O)(C1CC1)N1CC[C@]2(C[C@@H](Oc3ccccn3)CO2)C1 | -2.9 | 10.4 | 2.58 | 5.55 | -2.46 | 3.23 | 7.66 | 11.7 | 0 | 8.97 | -7.95
